This is an account of results in PubChem BioAssay (Tox21).

Values joined by “and” are separate entries in the source; they are usually repeats but may differ in a detail not shown here. Equal entries are not always repeated. Results filed as inconclusive are left out. Some compounds were tested as several samples or in several runs, with calls that do not always agree. Active and inactive are the calls of the source. Unless noted, calls follow the shape of the dose curve; as a rule, active = well fitted curve in the direction sought with a large enough effect in the repeat runs; inconclusive = weak or mixed curves; inactive = no such curve, though single readings can be large; an effect the other way counts as inactive or inconclusive.

Test [1] can be described thus: qHTS assay to test for compound auto fluorescence at 535 nm (green) in HEK293 cells (AID 720680).
A short description of test [2]: qHTS assay to test for compound auto fluorescence at 460 nm (blue) in HEK293 cell free culture (AID 720681). The method, boiled down: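 Blue fluorescence (Ex 405/Em 460 nm, triamterene-equivalent) was read immediately after pin transfer of compound or DMSO into medium (DMEM, 10% FBS) without cells.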
The nature of test [3]: qHTS assay to test for compound auto fluorescence at 535 nm (green) in HEK293 cell free culture (AID 720682). The method, boiled down:
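Compounds were pin-transferred into cell-free DMEM with 10% FBS, and green fluorescence was read at excitation 485 nm and emission 535 nm. Intensities were expressed as fluorescein-equivalent values.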
Background: In qHTS, concentration-response curves come from the screen itself.

The nature of test [4]: qHTS assay to test for compound auto fluorescence at 590 nm (red) in HEK293 cell free culture (AID 720683). The method, boiled down:
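Red-channel autofluorescence of compounds in culture medium (DMEM, 10% FBS), no cells, measured at 540/590 nm. Rose Bengal sodium is the reference fluorophore for equivalence.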

Test [5] can be described thus: qHTS assay to test for compound auto fluorescence at 590 nm (red) in HepG2 cell free culture (AID 720684). The procedure, abridged:
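Steps: dispense MEM/10% FBS medium, no cells; pin compound or DMSO vehicle; read red channel, Ex/Em 540/590 nm. Output given as Rose Bengal sodium equivalents.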

Test [6] is described as follows: qHTS assay to test for compound auto fluorescence at 460 nm (blue) in HepG2 cell free culture (AID 720685). The method, boiled down:
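Compound (23 nL) or DMSO pinned into cell-free MEM with 10% FBS; blue fluorescence read at 405/460 nm excitation/emission, expressed as auto-fluorescence equivalency to triamterene.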

The nature of test [7]: qHTS assay to test for compound auto fluorescence at 535 nm (green) in HepG2 cell free culture (AID 720686).
A short description of test [8]: qHTS assay to test for compound auto fluorescence at 460 nm (blue) in HepG2 cells (AID 720687). The procedure, abridged: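 Blue-channel autofluorescence (Ex/Em 405/460 nm, triamterene-equivalent) was measured after 1 hr compound exposure at 37 C, 5% CO2. Cells were HepG2, plated overnight at 37 C in MEM plus 10% FBS.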
For test [9], the target named is Glucocorticoid receptor (Homo sapiens) (UniProt P04150). The experiment in a line: qHTS assay to identify small molecule agonists of the glucocorticoid receptor (GR) signaling pathway (AID 720691; active = well fitted activation curve with a large enough effect in the signal ratio in the repeat runs, not every such curve was filed as active; the % refers to the signal ratio). The method, boiled down: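 Agonist mode in a HeLa line carrying a GRE-controlled beta-lactamase reporter. Compounds act for 18 h at 37 C before a 2 h room-temperature FRET substrate step and fluorescence reading.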
Sequence of Glucocorticoid receptor (Homo sapiens) (P04150 whole entry, looked up): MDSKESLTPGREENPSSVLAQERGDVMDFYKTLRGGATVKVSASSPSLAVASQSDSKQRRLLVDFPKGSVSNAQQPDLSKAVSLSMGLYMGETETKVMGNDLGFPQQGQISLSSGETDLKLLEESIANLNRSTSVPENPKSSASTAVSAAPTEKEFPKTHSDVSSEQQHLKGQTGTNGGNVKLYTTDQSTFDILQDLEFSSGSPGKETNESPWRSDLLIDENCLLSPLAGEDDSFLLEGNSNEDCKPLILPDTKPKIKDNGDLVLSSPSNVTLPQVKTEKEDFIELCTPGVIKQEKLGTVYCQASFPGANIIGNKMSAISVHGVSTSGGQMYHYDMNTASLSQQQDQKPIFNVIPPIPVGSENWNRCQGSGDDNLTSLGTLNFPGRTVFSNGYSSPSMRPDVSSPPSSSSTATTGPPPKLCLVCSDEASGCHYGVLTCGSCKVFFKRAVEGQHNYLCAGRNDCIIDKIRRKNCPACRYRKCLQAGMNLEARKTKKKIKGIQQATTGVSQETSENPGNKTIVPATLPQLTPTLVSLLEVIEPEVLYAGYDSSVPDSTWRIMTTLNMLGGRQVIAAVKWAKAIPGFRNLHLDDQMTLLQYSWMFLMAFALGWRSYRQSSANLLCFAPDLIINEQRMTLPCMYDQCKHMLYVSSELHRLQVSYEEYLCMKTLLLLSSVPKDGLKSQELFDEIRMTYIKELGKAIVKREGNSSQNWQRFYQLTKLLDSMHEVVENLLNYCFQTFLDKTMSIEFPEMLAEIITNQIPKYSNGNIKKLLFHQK

Test [10] in a line: qHTS assay to identify small molecule antagonists of the glucocorticoid receptor (GR) signaling pathway - cell viability counter screen (AID 720693). Also: nearly all actives have a fitted effect of over 55% in size.
A short description of test [11]: qHTS assay for identifying genotoxic compounds that show differential cytotoxicity against isogenic chicken DT40 cell lines with known DNA damage response pathways - wild type cell line (AID 743012). Also: nearly all actives have a fitted effect of over 60% in size. Also: potency is read from the fitted curve at half-maximal effect. The method, boiled down:
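Cells (DT40 wild type, 300/well) are treated with DMSO-dissolved compounds after a ~0.5 h pre-incubation and kept 40 h at 37 C/5% CO2. Viability is then measured by CellTiter-Glo luminescence following 30 min at room temperature.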

The nature of test [12]: qHTS assay for identifying genotoxic compounds that show differential cytotoxicity against isogenic chicken DT40 cell lines with known DNA damage response pathways - Rev3 mutant cell line (AID 743014). Also: nearly all actives have a fitted effect of over 55% in size. Also: potency is read from the fitted curve at half-maximal effect.
Test [13] can be described thus: qHTS assay for identifying genotoxic compounds that show differential cytotoxicity against isogenic chicken DT40 cell lines with known DNA damage response pathways - Rad54/Ku70 mutant cell line (AID 743015). Also: nearly all actives have a fitted effect of over 60% in size. Also: potency is read from the fitted curve at half-maximal effect.
The nature of test [14]: qHTS assay to identify small molecule antagonists of the androgen receptor (AR) signaling pathway - cell viability counter screen (AID 743033; also: nearly all actives have a fitted effect of over 45% in size).
The nature of test [15]: qHTS assay to identify small molecule antagonists of the androgen receptor (AR) signaling pathway using the MDA cell line - cell viability counter screen (AID 743041; also: nearly all actives have a fitted effect of over 45% in size). The procedure, abridged: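 Cells were plated at 3,000 per well and left 5 h. Compounds in DMSO were then pinned in, followed by R1881. After 16 h at 37C, CellTiter-Fluor fluorescence gave viability.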
Test [16] deals with Androgen receptor (Homo sapiens) (UniProt P10275). The experiment in a line: qHTS assay to identify small molecule antagonists of the androgen receptor (AR) signaling pathway (AID 743035; active = well fitted inhibition curve with a large enough effect in the signal ratio in the repeat runs, not every such curve was filed as active; the % refers to the signal ratio). The procedure, abridged: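 Antagonism is scored as loss of R1881-driven beta-lactamase reporter expression in HEK293 cells carrying the reporter under a UAS element, after 16 h co-treatment at 37C and a 2 h room-temperature FRET substrate read.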
Sequence of Androgen receptor (Homo sapiens) (P10275 whole entry, looked up): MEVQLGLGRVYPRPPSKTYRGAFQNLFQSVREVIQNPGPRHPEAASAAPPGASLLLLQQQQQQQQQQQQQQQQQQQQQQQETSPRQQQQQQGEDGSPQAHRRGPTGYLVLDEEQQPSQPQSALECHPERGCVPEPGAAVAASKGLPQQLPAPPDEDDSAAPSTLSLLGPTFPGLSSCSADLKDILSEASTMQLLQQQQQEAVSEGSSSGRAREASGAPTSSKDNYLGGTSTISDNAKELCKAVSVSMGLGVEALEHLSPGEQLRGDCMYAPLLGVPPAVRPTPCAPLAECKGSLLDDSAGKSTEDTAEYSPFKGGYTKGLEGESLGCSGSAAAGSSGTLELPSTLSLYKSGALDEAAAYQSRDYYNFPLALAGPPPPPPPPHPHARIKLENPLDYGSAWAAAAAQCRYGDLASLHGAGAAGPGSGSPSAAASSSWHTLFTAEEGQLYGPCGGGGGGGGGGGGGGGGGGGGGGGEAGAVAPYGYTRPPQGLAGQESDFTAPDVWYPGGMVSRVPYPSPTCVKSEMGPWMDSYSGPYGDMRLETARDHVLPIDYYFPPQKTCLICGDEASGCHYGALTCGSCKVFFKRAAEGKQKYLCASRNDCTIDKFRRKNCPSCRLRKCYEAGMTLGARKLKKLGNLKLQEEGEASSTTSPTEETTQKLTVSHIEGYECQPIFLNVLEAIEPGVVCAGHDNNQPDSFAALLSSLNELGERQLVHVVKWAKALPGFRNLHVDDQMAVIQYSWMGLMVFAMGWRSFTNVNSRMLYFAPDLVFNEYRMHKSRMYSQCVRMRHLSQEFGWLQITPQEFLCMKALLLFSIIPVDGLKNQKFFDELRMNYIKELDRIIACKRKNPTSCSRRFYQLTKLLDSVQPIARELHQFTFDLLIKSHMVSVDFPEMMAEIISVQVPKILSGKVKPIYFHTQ

For test [17] the target is unchanged. The experiment in a line: qHTS assay to identify small molecule agonists of the androgen receptor (AR) signaling pathway (AID 743036; active = well fitted activation curve with a large enough effect in the signal ratio in the repeat runs, with a control signal flat, not every such curve was filed as active; the % refers to the signal ratio). The procedure, abridged:
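Activation was read as beta-lactamase FRET signal from LiveBLAzer B/G substrate, added for 2 h at room temperature. Before that, GeneBLAzer AR-UAS-bla GripTite (HEK293) cells had 16 h compound exposure at 37C.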

The target is the same in test [18]. The experiment in a line: qHTS assay to identify small molecule agonists of the androgen receptor (AR) signaling pathway using the MDA cell line (AID 743040; also: nearly all actives have a fitted effect of over 20% in size). The method, boiled down:
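Cells plated, 5 h at 37C/0% CO2; compound or DMSO pinned; 16 h at 37C; ONE-Glo added; luminescence measured after 30 min at room temperature. Reporter line: MDA-kb2 with MMTV-luciferase responsive to AR and GR.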

The target is the same in test [19]. The experiment in a line: qHTS assay to identify small molecule antagonists of the androgen receptor (AR) signaling pathway using the MDA cell line (AID 743042; also: nearly all actives have a fitted effect of over 55% in size). The procedure, abridged: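 Antagonist mode: compounds plus R1881 agonist added to MDA-kb2 AR-luc cells, incubated 16 h at 37C. Luciferase reporter luminescence quantified, with multiplexed CellTiter-Fluor readout for cell viability.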
% is scaled to controls: 0 for no effect and ±100 for the full control effect.

Regarding `CN(C)c1ccc(O)c2c1C[C@H]1C[C@H]3[C@H](N(C)C)C(=O)C(C(N)=O)=C(O)[C@@]3(O)C(=O)C1=C2O`, the molecule was classed as inactive in test [1], in test [2], in test [3], in [4], in test [5] and in test [6]. Also, the molecule was called inactive in [7], in [8], in test [9], in test [10] and in test [14]. Further, the Potency is 21.1 µM (active) [middle of 4 runs] in test [11]; 26.6 µM (active) and 18.8 µM (active) and 13.7 µM (active) in [12]; 23.7 µM (active) [middle of 4 runs] in test [13]. The Potency result in test [15] is “inactive”.

For the molecule `CNC(=O)Oc1ccc2c(c1)[C@]1(C)CCN(C)[C@@H]1N2C`, the molecule was called inactive in test [1], in test [2], in test [3], in test [4], in [5] and in test [6]. Besides, the outcome in test [7], in [8], in test [9], in [10] and in [14] was inactive. Further, the Potency result in [11], in [13] and in [15] was “inactive” each time.

`O=C1C(c2[nH]c3ccccc3c2O)=Nc2ccccc21`: the result in test [1], in [2], in test [3], in test [4], in [5] and in test [6] was inactive. The call in test [7], in [8], in test [9], in test [10] and in test [14] was inactive. In addition, the Potency entry in test [11], in test [12], in [13] and in test [15] was “inactive” throughout.

Consider `CC(=O)OC1CC(C)OC(C)O1` (stereo not given), for which the molecule was classed as inactive in test [1], in test [2], in [3], in test [4], in test [5] and in test [6]. The molecule was classed as inactive in test [7], in test [8], in test [9], in [10] and in [14]. Further, the Potency entry in [11], in test [13] and in [15] was “inactive” throughout.

In the case of `CCCCCCCCCCCCCCCCO`, the molecule was classed as inactive in test [1], in test [2], in [3], in test [4], in [5] and in [6]. Further, the molecule was classed as inactive in test [7], in test [8], in test [9], in test [10] and in test [14]. Also, the Potency entry in test [11], in test [13] and in [15] was “inactive” throughout. In test [12], the Potency entry is “inactive and 68.6 µM (active)”.

With `O=C(O)c1ccc(C(=O)O)c(C(=O)O)c1`, the outcome in test [1], in test [2], in test [3], in test [4], in [5] and in [6] was inactive. For the same molecule, the molecule was classed as inactive in [7], in test [8], in [9], in test [10], in test [14] and in test [16]. Besides, the molecule was classed as inactive in [19]. The Potency result in test [11], in test [12], in test [13], in test [17], in test [18] and in test [15] was “inactive” throughout.

In the case of `OCc1ccccc1`, the result in [1], in test [2], in test [3], in test [4], in [5] and in test [6] was inactive. The molecule was classed as inactive in test [7], in [8], in [9], in [10], in test [14] and in [16]. Further, the molecule was called inactive in test [19]. Also, the Potency result in test [11], in test [13], in [17], in test [18] and in [15] was “inactive” each time.

As to `COC(=O)CCCC(=O)OC`, the molecule was classed as inactive in test [1], in test [2], in [3], in test [4], in test [5] and in test [6]. In addition, the result in test [7], in test [8], in [9], in test [10] and in test [14] was inactive. In addition, the Potency entry in test [11], in [12], in test [13] and in test [15] was “inactive” throughout.

In the case of `CCCCOC(=O)c1ccc(N)cc1`, the molecule was called inactive in test [1], in [2], in test [3], in test [4], in test [5] and in test [6]. Further, the call in test [7], in test [8], in test [9], in test [10] and in test [14] was inactive. Besides, the Potency entry in test [11] is “inactive and 13.5 µM (active)”; in test [12] it was 9.44 µM (active) and 13.5 µM (active); in [13], 7.5 µM (active) and 7.59 µM (active). For the same molecule, the Potency result in test [15] is “inactive”.
